Data: PubChem BioAssay AID624387 (National Center for Advancing Translational Sciences (NCATS), 2012)
Active and inactive are the calls of the source. Calls follow the shape of the dose curve; as a rule, active = well fitted curve in the direction sought with a large enough effect; inactive = no such curve, though single readings can be large or run the other way.

These compounds were tested against Pyruvate kinase PKM (Homo sapiens) (UniProt P14618) (assay: qHTS for Activators of Human Muscle Isoform 2 Pyruvate Kinase: Extended Characterization using M1 for Probe 2). Conditions: purified hPK-M1, Kinase-Glo ATP luminescence, 1 h; series mostly up to 57.7 µM.
Description: Human pyruvate kinase muscle isoform 1 (hPK-M1) enzyme was supplied as a highly purified (>95% pure) preparation from Harvard Medical School and assayed for its ability to generate ATP from ADP using phosphoenolpyruvate (PEP) as a substrate. ATP generation was detected in a coupled reaction by luciferase-mediated luminescence, an ATP-dependent process. Pyruvate kinase substrates, PEP and ADP, were present in the assay at Km and approximately 10-fold below Km respectively. The enzyme was assayed at an intermediate level of activity to screen for both inhibitors and activators. NIH Chemical Genomics Center [NCGC] NIH Molecular Libraries Probe Centers Network [MLPCN] MLPCN Grant: MH085679 Assay Submitter (PI): Matthew G. Vander Heiden, Harvard Medical School
Three uL of substrate mix (at r.t.) in assay buffer (50 mM Imidazole pH7.2, 50 mM KCl, 7 mM MgCl2, 0.01% Tween 20, 0.05% BSA) was dispensed into white solid bottom 1,536 well microtiter plates so that the final concentrations of substrates in the assay were 0.1 mM ADP and 0.5 mM PEP. 23 nL of compound were delivered by a pin tool and 1 uL of enzyme mix (final concentration of 1 nM) in assay buffer (4 degree Celsius) was added. Plates were incubated at room temperature for 1 hour. Two uL of detection mix (Kinase-Glo, Promega; at 4 degree Celsius protected from light) was added and luminescence read by a ViewLux (Perkin Elmer) at 1 second exposure/plate. Data were normalized to the uninhibited (row 31). Additionally, a no enzyme and 5-fold enzyme control was dispensed in row 32, split equally between the two conditions.

Pyruvate kinase PKM (Homo sapiens), sequence (P14618 whole entry, looked up, canonical isoform): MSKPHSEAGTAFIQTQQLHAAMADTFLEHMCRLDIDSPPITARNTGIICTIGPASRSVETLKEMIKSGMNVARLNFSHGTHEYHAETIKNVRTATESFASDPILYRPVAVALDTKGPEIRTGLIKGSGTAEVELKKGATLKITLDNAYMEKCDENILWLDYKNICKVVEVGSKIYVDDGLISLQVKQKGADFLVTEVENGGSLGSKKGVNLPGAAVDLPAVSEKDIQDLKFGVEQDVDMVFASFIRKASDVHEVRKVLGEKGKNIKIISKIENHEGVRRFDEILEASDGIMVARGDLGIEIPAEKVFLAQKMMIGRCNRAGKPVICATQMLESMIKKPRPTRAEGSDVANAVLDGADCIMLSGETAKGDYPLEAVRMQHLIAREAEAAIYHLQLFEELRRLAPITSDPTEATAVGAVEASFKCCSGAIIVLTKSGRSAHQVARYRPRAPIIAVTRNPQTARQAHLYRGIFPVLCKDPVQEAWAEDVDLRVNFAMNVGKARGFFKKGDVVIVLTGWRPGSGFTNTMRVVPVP

outcome, inactive:
COc1cccc(Cn2ncc3c4sc(S(C)=O)cc4n(C)c3c2=O)c1 (stereo not given)
Nc1cccc(S(=O)(=O)N2CCCN(S(=O)(=O)c3ccc4c(c3)OCCO4)CC2)c1
Cn1c2cc(S(C)=O)sc2c2cnn(Cc3cccc(N)c3)c(=O)c21 (stereo not given)
O=S(=O)(c1ccc2c(c1)OCCO2)N1CCN(S(=O)(=O)c2c(F)cccc2F)CC1
Cc1ccc(NS(=O)(=O)c2ccc3c(c2)CCC(=O)N3)cc1C
